Source: PubChem BioAssay
Rab9 prom act: activates the Rab9 promoter | hit rate 2.8% among 320,000 | Huh7 Rab9 promoter-luciferase reporter, luminescence, 24 h | AID 485297 | Potency, µM (top dose mostly 9.22 µM), actives largely listed as activators; note: nearly all actives have a fitted effect of over 60% in size
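Quantitative HTS format; Huh7 Rab9-luciferase reporter cells (1500/well) receive compound 2 h post-plating, incubate 24 h at 37 °C, then get luciferase reagent for 10 min before luminescence reading.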
NPC1 promoter act: NPC1 promoter activation; Huh7 NPC1 promoter luciferase reporter, 24 h; Potency, µM (top dose mostly 9.22 µM), most hits filed as activators; hit rate 2.4% among 320,000; AID 485313; note: nearly all actives have a fitted effect of over 60% in size
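Stably transfected Huh7 (NPC1 promoter→luciferase), 1500 cells/well in Opti-MEM + 10% FBS, 2 h settle, then compound 24 h at 37 °C. Luminescence after 10 min with Amplite reagent.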
FLuc modulator: firefly luciferase modulation, counter-screen for miR-21 project; P08659; purified FLuc, Km substrates, luminescence inhibition; Potency, µM (titrated, usually from 57.5 µM), usual class: inhibitors; hit rate 6.9% among 360,000; AID 588342; note: nearly all actives have a fitted effect of over 55% in size
Target sequence (P08659 whole entry, looked up): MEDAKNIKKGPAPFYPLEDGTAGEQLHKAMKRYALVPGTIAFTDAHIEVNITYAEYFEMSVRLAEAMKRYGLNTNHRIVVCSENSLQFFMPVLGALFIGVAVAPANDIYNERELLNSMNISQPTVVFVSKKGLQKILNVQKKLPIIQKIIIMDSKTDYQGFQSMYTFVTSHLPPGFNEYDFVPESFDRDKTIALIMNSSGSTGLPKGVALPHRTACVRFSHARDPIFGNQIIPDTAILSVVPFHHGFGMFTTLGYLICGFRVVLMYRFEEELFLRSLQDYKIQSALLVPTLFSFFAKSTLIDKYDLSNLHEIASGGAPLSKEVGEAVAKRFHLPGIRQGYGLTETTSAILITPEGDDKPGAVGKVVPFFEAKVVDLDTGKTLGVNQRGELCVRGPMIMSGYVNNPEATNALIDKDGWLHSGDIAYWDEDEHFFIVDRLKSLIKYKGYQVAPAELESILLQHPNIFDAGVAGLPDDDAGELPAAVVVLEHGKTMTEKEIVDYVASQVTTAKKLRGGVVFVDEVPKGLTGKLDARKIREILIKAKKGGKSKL
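Purified P. pyralis luciferase, 10 nM final, with Km-level 10 uM D-luciferin and 10 uM ATP in 50 mM Tris acetate pH 7.5, 10 mM Mg acetate, 0.01% Tween-20, 0.05% BSA; 6-point qHTS titration about 60 µM downward; luminescence read.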
KinaseGlo FLuc: counter-screen: inhibitors of Kinase-Glo firefly luciferase. hit rate 0.28% among 200,000. Q27757. Potency, µM (series often up to 38.3 µM), actives largely listed as inhibitors. AID 1379. Kinase-Glo luciferase, ATP luminescence, 8 min; note: nearly all actives have a fitted effect of over 60% in size
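Inhibition of Kinase-Glo luciferase light generation was assessed at 10 uM ATP in pH 7.2 imidazole buffer, with luminescence measured after eight minutes at ambient temperature.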
SMN2 splice up: enhancers of SMN2 splice variant expression | HEK293 SMN2-luciferase splicing reporter, luminescence, 30-36 h | Potency, µM (titrated, usually from 46.1 µM), actives largely listed as activators | hit rate 2.8% among 210,000 | AID 1458; note: nearly all actives have a fitted effect of over 55% in size
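HEK293 cells carry an SMN2 […]–luciferase reporter in which exon 7 inclusion puts luciferase in frame. Cells were plated 10-12 h before compound addition, then incubated 30-36 h at 37C. ONE-Glo luminescence was read; sodium butyrate at 4.5 mM final served as control.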
A number is an active result; - = inactive; ? = inconclusive; . = no result shown; [ ] = another dose, or the depositor's remark. In the library only some 7.3% were active in any assay of this set; here they are far more common. Calls come from the whole dose curve; as a rule, active = well fitted curve in the direction sought with a large enough effect; inconclusive = small, poorly fitted or top-dose-only effect, or another doubt; inactive = no such curve, though single readings can be large; an effect the other way counts as inactive or inconclusive.

SMILES | Rab9 prom act | NPC1 promoter act | FLuc modulator | KinaseGlo FLuc | SMN2 splice up
CC1(C)[C@@H]2CC[C@@]1(CS(=O)(=O)Nc1ccccc1)C(=O)C2 | . | . | . | -[7.66 µM] | -[9.22 µM]
C=CCC1(CC=C)CCCN1C(=O)C1CCC(=O)N(CCc2ccccc2)C1 (stereo unspecified) | 2.82µM | 3.98µM | 10.7µM | . | .
O=C(COC(=O)c1ccc(O)cc1)c1ccc2c(c1)OCCO2 | 3.98µM | 3.55µM | 1.2µM | . | .
Cc1ccc(S(=O)(=O)NCC(=O)OCC(=O)c2cc(C)n(-c3ccccc3)c2C)cc1 | - | - | 15µM | - | ?
O=C(c1ccc(N2CCCCC2)c([N+](=O)[O-])c1)N1CCOCC1 | - | - | - | - | -
Clc1ccc2scc(CN3CCCCC3)c2c1 | - | - | - | - | -
COc1ccc(/C=C/c2nnc(NC(=O)COc3ccccc3)s2)cc1 | - | - | - | . | .
COc1ccc(CCN2CC(C(=O)N3CCC(OC)CC3)CCC2=O)cc1 (stereo unspecified) | - | - | - | . | .
Cc1cccc(OCC(=O)Nc2ccc(C(=O)OCc3cc(=O)n4nc(C5CC5)sc4n3)cc2)c1 | . | . | - | . | .
COc1cc(C(=O)Nc2nccs2)c(Br)c(OC)c1OC | - | - | - | - | -
CC(=O)c1cccc(OCc2cc(C(=O)N(C)CCC3CCOCC3)no2)c1 | ? | - | 17µM | . | .
N/C(=N\OC(=O)CC1CCCCC1)c1ccncc1 | - | - | 19µM | - | .
CCOC(=O)c1c(C)[nH]c(C(=O)OCc2ccc(F)cc2)c1C | 1.58µM | 2.24µM | 4.78µM | . | .
c1ccc(-c2csc(Nc3ccccn3)n2)cc1 | 1.3µM | 2.2µM | 1.3µM | . | .
COC(=O)[C@H](CCSC)NC(=O)c1cccnc1SC | - | - | - | . | .
N#CC(=C1CCCC1)c1nc(-c2ccccc2O)cs1 | 3.5µM | 2.8µM | 1.3µM | ? | ?
Oc1[nH]c2ccccc2c1C=Nc1ccc2c(c1)OCO2 | 1.8µM | 2µM | 7.6µM | ? | 0.89µM
CCOc1ccc(-c2nnc(SCC(=O)NCc3ccc(C)cc3)nc2-c2ccc(OCC)cc2)cc1 | . | . | - | . | .
CCOc1ccc(C2CC(=O)c3c([nH]c(C(=O)OCC4CCCCC4)c3C)C2)cc1 (stereo unspecified) | . | . | - | . | -
Cc1oc(-c2cccc(Cl)c2)nc1CSc1nnc(C)n2c1cc1occc12 | . | . | - | . | .
O=C(Nc1ccc2c(c1)OCCO2)c1ccc(Cl)c([N+](=O)[O-])c1 | - | - | ? | - | 18µM
Cc1ccc2nc(N/N=C\c3ccc([N+](=O)[O-])o3)nc(-c3ccccc3)c2c1 | - | - | 7.57µM | - | -
COc1ccc(OC)c(N/C=C/C(=O)c2ccc(OC)c(OC)c2)c1 | - | - | 19µM | . | .
Cc1cc2nc(-c3ccc(SCC(=O)Nc4ccc(S(=O)(=O)N5CCCC5)cc4)nc3)[nH]c2cc1C | 2µM | 2.5µM | 0.3µM | - | 13µM
CC(C)n1c(SC2C(=O)CC(C)(C)CC2=O)nc2c1c(=O)n(C)c(=O)n2C | - | - | - | - | 11µM
SMILES | Rab9 prom act | NPC1 promoter act | FLuc modulator | KinaseGlo FLuc | SMN2 splice up
Cc1ccc(C)c(NC(=O)Cn2cc(C(=O)c3cccs3)c3ccccc32)c1 | . | . | - | . | -
Cc1cc(=O)n2nc(N(C)CC(=O)NCc3ccc(Cl)cc3)sc2n1 | . | . | - | . | -
CN(C)C(=O)c1cccc(-c2csc(N3CCC(C(N)=O)CC3)n2)c1 | - | - | - | . | .
O=C(COc1ccc(Br)cc1)Nc1ccc(C(=O)OC2CCCCC2)cc1 | . | . | - | . | -
CC1CN(C(=O)Nc2ccc(C(=O)NCCc3ccccc3)cc2)c2ccccc2S1 (stereo unspecified) | . | . | - | . | 14µM
O=C(NC(=S)Nc1ccccn1)c1ccc([N+](=O)[O-])cc1 | 1µM | 2µM | 5.4µM | - | 2.8µM
COc1ccc(C)cc1NC(=S)NNC(=O)c1ccccc1Cl | - | - | ? | - | -
Cc1cc(C(=O)NNC(=O)c2ccc(Cl)cc2)no1 | - | - | - | . | .
O=C(N/N=C/c1ccco1)Nc1ccccc1 | 4µM | 3.2µM | 19µM | . | .
COc1cc(CNC(=O)c2cnc3c(-c4cccc(C)c4)c(C)nn3c2C)cc(OC)c1OC | . | . | - | . | .
Cc1cccc(CC(C)NC(=O)c2cc(COc3ccc(F)cc3F)on2)n1 (stereo unspecified) | - | - | ? | . | .
Oc1ccc(C2C[C@H]3CC[C@@H]2C3)cc1O (stereo partly specified) | - | - | 12µM | . | .
Cc1nc(S/C(=C/c2ccc(-c3ccc(Cl)cc3)o2)C(=O)O)n[nH]1 | - | - | 8.5µM | - | -
Cc1[nH]c2ccccc2c1/C=N/Nc1ccc([N+](=O)[O-])cc1 | - | - | ? | . | .
CCCCN(CC)CCCNC(=O)C1CCN(c2nc3ccc(CC)cc3s2)CC1 | . | . | 19µM | . | -
O=C(NCc1cccc(Cl)c1)c1ccc2c(c1)nc1n2CCOC1 | . | . | - | . | .
COc1cccc(C(=O)Nc2cccc(SC)c2)c1 | ? | - | 9.53µM | - | ?
CCOc1ccc(NC(=O)Cn2c(=O)nc(-c3ccccc3)c3ccccc32)cc1 | . | . | - | . | .
COc1ccc(/C=C2\SC(=S)N(NC(=O)c3ccncc3)C2=O)cc1OC | - | - | ? | - | -
O=C1/C(=C\c2cccnc2)Sc2ccccc21 | - | - | 6.7µM | - | -
Cc1cccc(OCc2cc(-c3ccccc3)no2)c1C | ? | ? | 12µM | . | .
O=C(O)c1cccc(NC(=O)c2ccc3c(c2)C(=O)N(CC2CCCO2)C3=O)c1 (stereo unspecified) | - | - | 0.477µM | - | -
N#C/C(=N\O)c1nc(-c2ccccc2)cs1 | - | - | - | - | -
Cc1ccc(C(=O)Oc2cccc(-n3cnnn3)c2)cc1 | - | - | ? | - | -
Cc1cc(C)cc(OCC(=O)Nc2c(C)ccc3nsnc23)c1 | . | . | - | . | -
SMILES | Rab9 prom act | NPC1 promoter act | FLuc modulator | KinaseGlo FLuc | SMN2 splice up
Cc1cc(Nc2ccccc2)n(-c2cccc(Cl)c2)n1 | - | - | - | - | ?
Cc1ccccc1C(=O)Oc1cc(-c2ccc3c(c2)OCO3)cc(=O)c2c(C)oc(C)c12 | . | . | - | . | -
Clc1ccc(-c2nnc3n2CCCCC3)cc1 | - | - | - | - | -
Cc1cccc(-c2cnn(-c3ccccc3)c2N)c1 | 3.5µM | ? | 6.7µM | . | .
COc1ccc(Cc2nn3c(Cn4nnc5ccccc54)nnc3s2)cc1 | - | - | 11µM | - | -
Cc1ccc(-c2cc(C(=O)N/N=C/c3ccoc3)c3ccccc3n2)cc1 | - | - | 4.8µM | . | .
CC(C)c1ccc(NC(=O)c2ccc(NS(C)(=O)=O)cc2)cc1 | - | - | 6.75µM | - | -
Cc1ccc(CNC(=O)c2ccc(Cn3c(SCc4ccccc4F)nc4cccnc43)cc2)cc1 | . | . | 6.75µM | . | .
C=CC(=O)Nc1sc2c(c1C(N)=O)CCCC2 | - | - | ? | . | .
CCc1c(C)sc(NC(=O)c2cc(C)on2)c1C#N | ? | ? | 12µM | - | -
O=C(Cn1c(=O)nc(-c2ccccc2)c2ccccc21)Nc1ccc(Cl)cc1F | . | . | - | . | -
COc1ccc(/C=N/NC(=O)c2ccc(COc3ccccc3Cl)o2)cc1 | - | - | 2.7µM | - | -
O=C(Cc1ccccc1)N/N=C/c1ccc2cccc(O)c2n1 | - | - | 19µM | - | .
Cc1cccn2cc(-c3ccc(F)cc3)nc12 | 1.8µM | 1.1µM | 2.4µM | . | .
